# Assay results from the supplement of paper PMC8728848.
# The sample as a whole holds a higher share of the strongest signals than the screen did.
# B1: PX14351B-bth-512-36-512 (Bacteroides thetaiotaomicron) (protein)
# chain: ASETQQWKTLEDTRSALMGVYGLTRAALADNNTHWICGDLRKGDFTVYKRSDLQAVSDNELNKPYDLLKKVSNWRRFYAVINAASVFMEKAPRTVELDRSYSEQNLKYDIAQVRALRAFAYFYMVRIWGDVPLVTYSYDNGTFPSMPRTDAQTVLSYAKAELLTAIEDLPYQYGTQTNLYYGSYGAQWQGKLFNKLSAYSVLAHICAWQGNYAEAETYSAFIIDHASEINAKYTSIADLTSETGLFYSNASVKGSRILGFNFAHNDNEATQSGHLEQLTLAYPLVQKSYPEIYISKDSLFSIFTNFDDLRFGIIDTIKYSSYYVQNLNEETPVFSKIKIIQDGSAKDNDFGVFGSSIVFTRLEDITLLRAEALCALNRSTEAVSYLNMIRTNRGLREVSFKKDFGNNRESLIAEIFEERRRELMGEGWRWYDLVRRQKLMKDNEAFLRLISSGGIYWPVSEDIITANSQIEQNEFWK
# Assays:
# Assay in all cases: glycan array binding signal (z-score within array); higher = stronger binding
# Conditions in all cases: glycan notation: IUPAC condensed, linker removed
# Fuc(a1-2)Gal(b1-4)Glc = target: Fuc(a1-2)Gal(b1-4)Glc
# Method in brief: (§1)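 Columns mapping to the same glycan were averaged after glycan names were converted to IUPAC-condensed notation. The data come from 3228 arrays in the Consortium for Functional Glycomics database, limited to those with an available protein sequence. Binding is reported as a within-array Z-score averaged across arrays of one protein sequence and across linkers.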
# [1] = target: Fuc(a1-2)Gal(b1-4)[Fuc(a1-3)]GlcNAc(b1-3)[Neu5Ac(a2-6)Gal(b1-4)GlcNAc(b1-6)]Gal(b1-4)Glc
# Method in brief: as §1
# [2] = target: Fuc(a1-2)Gal6S(b1-4)Glc6S
# Method in brief: as §1
# [3] = target: Fuc(a1-2)[GalNAc(a1-3)]Gal(b1-4)GlcNAc(b1-2)Man(a1-3)[Fuc(a1-2)[GalNAc(a1-3)]Gal(b1-4)GlcNAc(b1-2)Man(a1-6)]Man(b1-4)GlcNAc(b1-4)GlcNAc
# Method in brief: as §1
# [4] = target: Fuc(a1-3)[Gal(b1-4)]GlcNAc(b1-3)Gal(b1-4)[Fuc(a1-3)]GlcNAc(b1-3)Gal(b1-4)[Fuc(a1-3)]GlcNAc
# Method in brief: as §1
# [5] = target: Fuc(a1-3)[GalNAc(b1-4)]GlcNAc6S
# Method in brief: as §1
# [6] = target: Gal(a1-3)Gal(b1-3)[Fuc(a1-4)]GlcNAc(b1-2)Man(a1-3)[Gal(a1-3)Gal(b1-3)[Fuc(a1-4)]GlcNAc(b1-2)Man(a1-6)]Man(b1-4)GlcNAc(b1-4)GlcNAc
# Method in brief: as §1
# [7] = target: Gal(a1-3)Gal(b1-4)GlcNAc(b1-2)Man
# Method in brief: as §1
# [8] = target: Gal(a1-3)Gal(b1-4)GlcNAc(b1-3)GalNAc
# Method in brief: as §1
# [9] = target: Gal(a1-3)Gal(b1-4)GlcNAc(b1-6)GalNAc
# Method in brief: as §1
# Gal(b1-3)Gal = target: Gal(b1-3)Gal
# Method in brief: as §1
# Gal(b1-3)GalNAc = target: Gal(b1-3)GalNAc
# Method in brief: as §1
# [10] = target: Gal(b1-3)GalNAc(a1-3)[Fuc(a1-2)]Gal(b1-4)GlcNAc
# Method in brief: as §1
# [11] = target: Gal(b1-3)GlcNAc(a1-6)Gal(b1-4)GlcNAc
# Method in brief: as §1
# [12] = target: Gal(b1-3)GlcNAc(b1-3)Gal(b1-3)GlcNAc
# Method in brief: as §1
# [13] = target: Gal(b1-3)GlcNAc(b1-3)Gal(b1-4)GlcNAc(b1-2)[Gal(b1-3)GlcNAc(b1-3)Gal(b1-4)GlcNAc(b1-6)]Man(a1-6)[Gal(b1-3)GlcNAc(b1-3)Gal(b1-4)GlcNAc(b1-2)Man(a1-3)]Man(b1-4)GlcNAc(b1-4)[Fuc(a1-6)]GlcNAc
# Method in brief: as §1
# [14] = target: Gal(b1-3)[Neu5Ac(a2-6)]GlcNAc(b1-4)Gal(b1-4)Glc
# Method in brief: as §1
# [15] = target: Gal(b1-4)GlcNAc(b1-2)Man(a1-6)[Man(a1-3)]Man(b1-4)GlcNAc(b1-4)GlcNAc
# Method in brief: as §1
# [16] = target: Gal(b1-4)GlcNAc(b1-2)[Gal(b1-4)GlcNAc(b1-6)]Man(a1-6)[Gal(b1-4)GlcNAc(b1-2)Man(a1-3)]Man(b1-4)GlcNAc(b1-4)[Fuc(a1-6)]GlcNAc
# Method in brief: as §1
# [17] = target: Gal(b1-4)GlcNAc(b1-3)Gal(b1-4)Glc
# Method in brief: as §1
# [18] = target: Gal(b1-4)GlcNAc(b1-3)Gal(b1-4)GlcNAc(b1-2)[Gal(b1-4)GlcNAc(b1-3)Gal(b1-4)GlcNAc(b1-6)]Man(a1-6)[Gal(b1-4)GlcNAc(b1-3)Gal(b1-4)GlcNAc(b1-2)Man(a1-3)]Man(b1-4)GlcNAc(b1-4)GlcNAc
# Method in brief: as §1
# [19] = target: Gal(b1-4)GlcNAc(b1-3)Gal(b1-4)GlcNAc(b1-2)[Gal(b1-4)GlcNAc(b1-3)Gal(b1-4)GlcNAc(b1-6)]Man(a1-6)[Gal(b1-4)GlcNAc(b1-3)Gal(b1-4)GlcNAc(b1-2)Man(a1-3)]Man(b1-4)GlcNAc(b1-4)[Fuc(a1-6)]GlcNAc
# Method in brief: as §1
# [20] = target: Gal(b1-4)GlcNAc(b1-3)Gal(b1-4)GlcNAc(b1-3)Gal(b1-4)GlcNAc(b1-2)Man(a1-3)[Gal(b1-4)GlcNAc(b1-3)Gal(b1-4)GlcNAc(b1-3)Gal(b1-4)GlcNAc(b1-2)Man(a1-6)]Man(b1-4)GlcNAc(b1-4)GlcNAc
# Method in brief: as §1
# [21] = target: Gal(b1-4)GlcNAc(b1-3)Gal(b1-4)GlcNAc(b1-3)Gal(b1-4)GlcNAc(b1-3)Gal(b1-4)GlcNAc(b1-3)Gal(b1-4)GlcNAc(b1-2)[Gal(b1-4)GlcNAc(b1-3)Gal(b1-4)GlcNAc(b1-3)Gal(b1-4)GlcNAc(b1-3)Gal(b1-4)GlcNAc(b1-3)Gal(b1-4)GlcNAc(b1-6)]Man(a1-6)[Gal(b1-4)GlcNAc(b1-3)Gal(b1-4)GlcNAc(b1-3)Gal(b1-4)GlcNAc(b1-3)Gal(b1-4)GlcNAc(b1-3)Gal(b1-4)GlcNAc(b1-2)Man(a1-3)]Man(b1-4)GlcNAc(b1-4)[Fuc(a1-6)]GlcNAc
# Method in brief: as §1
# [22] = target: Gal(b1-4)GlcNAc(b1-3)GalNAc
# Method in brief: as §1
# [23] = target: Gal(b1-4)GlcNAc(b1-6)[Gal(b1-4)GlcNAc(b1-3)]GalNAc
# Method in brief: as §1
# Gal3S(b1-4)Glc = target: Gal3S(b1-4)Glc
# Method in brief: as §1
# Gal6S(b1-4)GlcNAc6S = target: Gal6S(b1-4)GlcNAc6S
# Method in brief: as §1
# GlcA(b1-3)Gal = target: GlcA(b1-3)Gal
# Method in brief: as §1
# [24] = target: GlcA3S(b1-3)Gal(b1-4)GlcNAc(b1-3)Gal(b1-4)Glc
# Method in brief: as §1
binder,measurement,setting,value
B1,glycan array binding signal (z-score),Fuc(a1-2)Gal(b1-4)Glc,-0.31
same,glycan array binding signal (z-score),[1],-0.143
same,glycan array binding signal (z-score),[2],-0.262
same,glycan array binding signal (z-score),[3],1.76
same,glycan array binding signal (z-score),[4],0.19
same,glycan array binding signal (z-score),[5],-0.185
same,glycan array binding signal (z-score),[6],17.9
same,glycan array binding signal (z-score),[7],-0.075
same,glycan array binding signal (z-score),[8],0.527
same,glycan array binding signal (z-score),[9],-0.314
same,glycan array binding signal (z-score),Gal(b1-3)Gal,-0.39
same,glycan array binding signal (z-score),Gal(b1-3)GalNAc,-0.25
same,glycan array binding signal (z-score),[10],0.364
same,glycan array binding signal (z-score),[11],0.113
same,glycan array binding signal (z-score),[12],-0.074
same,glycan array binding signal (z-score),[13],9.18
same,glycan array binding signal (z-score),[14],-0.273
same,glycan array binding signal (z-score),[15],-0.288
same,glycan array binding signal (z-score),[16],2.5
same,glycan array binding signal (z-score),[17],-0.34
same,glycan array binding signal (z-score),[18],0.755
same,glycan array binding signal (z-score),[19],2.73
same,glycan array binding signal (z-score),[20],3.44
same,glycan array binding signal (z-score),[21],2.11
same,glycan array binding signal (z-score),[22],-0.256
same,glycan array binding signal (z-score),[23],1.91
same,glycan array binding signal (z-score),Gal3S(b1-4)Glc,-0.16
same,glycan array binding signal (z-score),Gal6S(b1-4)GlcNAc6S,-0.34
same,glycan array binding signal (z-score),GlcA(b1-3)Gal,-0.428
same,glycan array binding signal (z-score),[24],-0.114
